Measured values taken from PubChem BioAssay (EPA / NIEHS).
Inconclusive results are not listed. Activity calls are given as the source filed them. The calls were made as follows, unless noted: active = hit-call score of the fitted dose curve at least 0.9, where 1 is the maximum; inconclusive = response in the unintended direction; inactive = score below 0.9.

Tests used:
[1] = Tanguay_ZF_120hpf_SWIM_legacy: (Legacy) Oregon State University Tanguay Lab 120 Hour Post-fertilization zebrafish Assay for Swim Bladder Malformation (AID 2283654);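 also: swim bladder malformation in each larva scored yes or no under brightfield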
Outline: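 Embryos lacking chorions were exposed individually and statically to test chemical from 6 to 120 hpf at 28C, with 0.64% DMSO as vehicle. At 120 hpf, swim bladder malformation was recorded as present or absent by brightfield microscopy.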

[2] = Tanguay_ZF_120hpf_TRUN_legacy: (Legacy) Oregon State University Tanguay Lab 120 Hour Post-fertilization zebrafish Assay for Truncated Body (AID 2283655)
Outline: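 Binary presence/absence of truncated body is recorded at 120 hpf by brightfield, with non-mortality endpoints skipped after death. Exposure is static from 6 hpf in sealed dark plates at 28C, using dechorionated wild-type zebrafish, 0.64% DMSO.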

[3] = Tanguay_ZF_120hpf_NC_legacy: (Legacy) Oregon State University Tanguay Lab 120 Hour Post-fertilization zebrafish Assay for Notochord and Tail Malformation (AID 2283656)
Outline: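 Dechorionated 5D zebrafish, 1/well from 6 hpf; static exposure to 120 hpf, 28C, sealed, dark; final DMSO 0.64% v/v. NC scored binary (present/absent); dead embryos not scored. Fit vs DMSO baseline, gain direction.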

[4] = Tanguay_ZF_120hpf_TR_legacy: (Legacy) Oregon State University Tanguay Lab 120 Hour Post-fertilization zebrafish Assay for Touch Response (AID 2283667)
Outline: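 5D WT embryos; static exposure to 120 hpf, 28C, sealed/dark; DMSO 0.64% v/v final. TR scored present/absent; dead embryos excluded. Pos ctrl 5uM trimethyltin chloride.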

[5] = Tanguay_ZF_120hpf_ActivityScore_legacy: (Legacy) Oregon State University Tanguay Lab 120 Hour Post-fertilization zebrafish Assay Score for Activity (AID 2283742);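 as to AC50: dechorionated Tropical 5D wild-type zebrafish embryos held singly per well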
Outline: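 Embryos are staged, enzymatically dechorionated at 4 hpf, placed individually at 6 hpf, then held in test chemical (0.64% DMSO) at 28C until 120 hpf. Mortality and malformations are scored by brightfield, with non-mortality endpoints skipped for dead embryos.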

[6] = CCTE_Padilla_ZF_144hpf_TERATOSCORE: (Legacy) CCTE's 144 Hour Post-fertilization zebrafish Assay Teratoscore, Padilla Lab (AID 2283679; active = hit-call score of the fitted dose curve at least 0.9, where 1 is the maximum; inactive = score below 0.9;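 as to AC50: zebrafish embryos with chorions exposed by immersion from 6-8 hpf to 5 dpf with daily renewal; teratogenicity score from eye scoring of death hatching and malformations at 144 hpf; higher score means more developmental defects relative to DMSO baseline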)
Outline: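 Larvae scored by eye at 144 hpf for death, hatching and malformations after a day in clean Hanks'. Before that, daily-renewed exposure at 80 uM (0.4% DMSO, 26C) from roughly 6-8 hpf through 5 dpf, 4 embryos per chemical.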

[7] = CEETOX_H295R_MTT_cell_viability: Viability Assessment in the CeeTox HT-H295R MTT Assay (AID 2283718; active = hit-call score of the fitted dose curve at least 0.9, where 1 is the maximum; inactive = score below 0.9;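 as to AC50: curve fitted both ways so AC50 may mark viability loss or gain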)
Outline: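 MTT reduction (0.5 mg/ml, 4 h at 37 C; absorbance at 570 and 650 nm) gave viability as background-corrected percent change versus controls. H295R cells had 48 h forskolin (10 uM) prestimulation, then 48 h chemical exposure at 0.1% DMSO.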

[8] = STM_H9_OrnithineISnorm_perc: Stemina devTOX quickPredict H9 human embryonic stem cell (hESC)-based Assay for Ornithine (ORN) Metabolite Biomarker, Normalized (AID 2283712; active = hit-call score of the fitted dose curve at least 0.9, where 1 is the maximum; inactive = score below 0.9;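 also: ornithine released into spent medium during last day measured by mass spectrometry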)
Outline: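 Undifferentiated pluripotent H9 hESCs were exposed to compound for 72h, with media and compound replaced every 24h. Ornithine in final 24-h conditioned media was measured by UPLC-HRMS, normalized to 13C-labeled spike-in standard and to median 0.1% DMSO control.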

[9] = STM_H9_CystineISnorm_perc: Stemina devTOX quickPredict H9 human embryonic stem cell (hESC)-based Assay for Cystine (CYSS) Metabolite Biomarker, Normalized (AID 2283713; active = hit-call score of the fitted dose curve at least 0.9, where 1 is the maximum; inactive = score below 0.9)
Outline: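 Undifferentiated H9 hESCs were exposed to compound for 72h, with medium and compound replaced every 24h. Final-24h conditioned medium was deproteinized and analyzed by UPLC-HRMS. Cystine EIC area was normalized to spiked C13 standard and 0.1% DMSO median.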

[10] = STM_H9_OrnCyssISnorm_ratio: Stemina devTOX quickPredict H9 human embryonic stem cell (hESC)-based Assay for Ornithine (ORN):Cystine (CYSS) Ratio (AID 2283714)
Outline: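 Steps: H9 hESCs in pluripotent state dosed 72h, medium plus compound renewed every 24h; conditioned medium from the final 24h deproteinized in 40% acetonitrile; ORN and CYSS quantified by UPLC-HRMS with C13 spike-ins; ratio relative to vehicle.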

[11] = test system: Thyroperoxidase (TPO), gene 54314; assay: CCTE_Simmons_AUR_rTPO: CCTE's Amplex UltraRed Assay for Thyroperoxidase (TPO) Inhibition, Simmons Lab (AID 2283662);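 as to AC50: potency for loss of signal meaning inhibition of peroxidase activity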
Outline: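 Endpoint is decreased Amplex UltraRed fluorescence after a 30-min, 37C reaction of rat thyroid microsomes with 300 uM H2O2. Eight test concentrations (5 nM–87.5 uM final) in 0.5% DMSO, three biological replicates each.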

[12] = CCTE_Simmons_CellTiterGLO_HEK293T: Viability Assessment in CCTE's Assays for Thyroperoxidase (TPO) Inhibition, Simmons Lab (AID 2283665);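 as to AC50: cells exposed to compound for 24 h before readout; actives reduce ATP signal below DMSO vehicle meaning cytotoxicity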
Outline: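 HEK293T cells in DMEM with 1% FBS were dosed with 8 concentrations (5 nM–87.5 uM final, 0.5% DMSO) for 24 hr at 37C; ATP content was read by CellTiter-Glo luminescence, loss-of-signal versus DMSO, three biological replicates.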

[13] = test system: Thyroperoxidase (TPO), gene 445522; assay: CCTE_Simmons_GUA_TPO: CCTE's Guaiacol Assay for Thyroperoxidase (TPO) Inhibition, Simmons Lab (AID 2283750)
Outline: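 Porcine thyroid microsomes (25 ug) in 200mM potassium phosphate, preincubated 30 s at 37C with compound (8 concentrations, 5 nM–87.5 uM) and 35mM guaiacol; 1mM H2O2 starts reaction. Absorbance change at 450nm over first 80 s; loss of signal versus DMSO, three replicates.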

[14] = read-out: solute carrier (SLC10A1), SLC10A1 (gene 6554); assay: LTEA_HepaRG_SLC10A1: Life Technologies and Expression Analysis (LTEA) Assay for solute carrier (SLC10A1) using HepaRG (AID 2283657; active = hit-call score of the fitted dose curve at least 0.9, where 1 is the maximum; inactive = score below 0.9); settings: mRNA level, 48 h; actives raise or lower the signal
Outline: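 Transcript levels were measured by qRT-PCR after human HepaRG cells received test chemical for 48 hours, up to 100 uM in half-log dilutions. Values come from bidirectional concentration-response fitting relative to 0.5% DMSO vehicle.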

[15] = read-out: matrix metalloproteinase-1 (MMP1), MMP1 (gene 4312); assay: LTEA_HepaRG_MMP1: Life Technologies and Expression Analysis (LTEA) Assay for matrix metalloproteinase-1 (MMP1) using HepaRG (AID 2283658; active = hit-call score of the fitted dose curve at least 0.9, where 1 is the maximum; inactive = score below 0.9); settings: mRNA level, 48 h; actives raise or lower the signal
Outline: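 qRT-PCR (TaqMan, Fluidigm arrays) of MMP1 transcript, normalized against three housekeeping genes and fitted in both directions relative to 0.5% DMSO vehicle. Human HepaRG cultures received duplicate 48 h exposures across 8 points, highest 100 uM with half-log steps.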

[16] = read-out: Cytochrome P450 (CYP24A1_1), CYP24A1 (gene 1591); assay: LTEA_HepaRG_CYP24A1_1: Life Technologies and Expression Analysis (LTEA) Assay for Cytochrome P450 (CYP24A1_1) using HepaRG (AID 2283671; active = hit-call score of the fitted dose curve at least 0.9, where 1 is the maximum; inactive = score below 0.9); settings: mRNA level, 48 h; actives raise or lower the signal
Outline: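 In this test, gene induction or suppression of CYP24A1 in human HepaRG liver cells is measured by qRT-PCR after 48 h chemical treatment (eight concentrations, maximum 100 uM). Values are fitted bidirectionally relative to DMSO.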

[17] = ArunA_CellTiter_hNC: Viability Assessment in the ArunA Biomedical's Oris Neural Crest (hNC) Cell Migration Assay (AID 2283752)
Outline: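 Human H9-derived neural crest stem cells were plated at 60,000 per well on Matrigel in growth medium with LIF and bFGF, incubated 16 h at 37C, then exposed to chemical for 72 h. Viability was read with CellTiter Aqueous One as loss of signal versus DMSO.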

[18] = ArunA_CellTiter_hNP: Viability Assessment in the ArunA Biomedical's Oris Neural Crest (hNC) Cell Migration Assay (AID 2283753)
Outline: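 H9-derived hNP1 neuroprogenitors, 60,000/well on Matrigel, cultured 16 h, then 72 h chemical exposure in test medium. Cell titer via CellTiter Aqueous One; positive-direction fit vs DMSO.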

[19] = ArunA_Migration_hNC: ArunA Biomedical's Oris Neural Crest (hNC) Cell Migration Assay (AID 2283755)
Outline: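 Human H9-derived neural crest stem cells, 60,000/well on Matrigel, 16 h at 37C, then 72 h chemical exposure after seeding-stopper removal. Migration into detection zone read as calcein-AM fluorescence (ex494/em517), relative to DMSO.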

Measured: AC50

O=C(N[C@@H](Cc1ccccc1)[C@@H](O)C(=O)N1C[C@@H](O)[C@@H](O)C1)c1cc2cc(Cl)ccc2[nH]1
inactive: [1] | [2] | [3] | [4] | [5]

O=C(OCCCCCOC(=O)c1ccccc1)c1ccccc1
inactive: [1] | [2] | [3] | [4] | [6] | [7]

Cc1ccc2ncccc2c1
inactive: [1] | [2] | [3] | [4] | [5]

COc1ccc2c(c1)c(CC(=O)O)c(C)n2C(=O)c1ccc(Cl)cc1
active: [6] 61.7 µM | [8] 82.5 µM | [10] 84.8 µM
inactive: [1] | [2] | [3] | [9] | [7]

CCCCOC(=O)CCCCCCCCC(=O)OCCCC
inactive: [1] | [2] | [3] | [4] | [5]

CCNc1cccc(C)c1
active: [11] 12.1 µM
inactive: [1] | [2] | [12] | [4] | [13]

CC1(C)NC(=O)NC1=O
inactive: [1] | [2] | [3] | [6] | [5]

NC(=O)Cn1c(=O)cc(CCN2CCN(c3nccc4sccc34)CC2)c2ccc(F)cc21
active: [8] 0.0187 µM
inactive: [1] | [2] | [3] | [4] | [9] | [10] | [7]

CC(CO)OC(C)CO (stereo not given) (tested in a mixture with another compound)
inactive: [1] | [2] | [3] | [4] | [8] | [9] | [5]

CCc1c(C(=O)NN2CCCCC2)nn(-c2ccc(Cl)cc2Cl)c1-c1ccc(Br)cc1
active: [6] 0.533 µM
inactive: [1] | [3]

O=[N+]([O-])C(CO)(CO)CO
inactive: [1] | [3] | [4] | [5]

COc1ccc(S(=O)(=O)N2C(=O)[C@@](c3ccccc3OC)(N3C[C@H](O)C[C@H]3C(=O)N(C)C)c3cc(Cl)ccc32)c(OC)c1
active: [8] 5.99 µM | [7] 3.43 µM
inactive: [2] | [3] | [4] | [9] | [10] | [5]

CCCCCCCCCCCCCCCCCC(=O)O
inactive: [1] | [2] | [4] | [5]

CC(C)c1ccc(C(=O)N=C(N)N)cc1S(C)(=O)=O
inactive: [1] | [2] | [4]

COc1cc(C=O)ccc1O
active: [2] 50 µM | [6] 11.8 µM | [5] 69.8 µM
inactive: [3] | [14] | [15] | [16]

Nc1ccccc1N
inactive: [3] | [12] | [9] | [7] | [5]
active: [2] 10.9 µM | [11] 4.15 µM | [4] 77 µM | [6] 89.9 µM | [8] 7.65 µM | [10] 8.66 µM

Clc1cc(Cl)c(Cl)cc1Cl
inactive: [1] | [2] | [4]

Cc1cccc([N+](=O)[O-])c1C
inactive: [2] | [3] | [4] | [5]

CCCCCCCCCCCCCO
inactive: [2] | [3] | [4]

CC(=O)OCCOCCOCCOC(C)=O
inactive: [1] | [2] | [4] | [5]

Cc1ccc(Cl)cc1
inactive: [1] | [3] | [14] | [15] | [4] | [16]

FC(F)(F)C(F)(F)C(F)(F)C(F)(F)C(F)(F)C(F)(F)CCI
inactive: [1] | [2] | [4] | [5]
active: [6] 31.3 µM

C[C@]12C=CC(=O)C=C1CC[C@@H]1[C@@H]2C(=O)C[C@@]2(C)[C@H]1CC[C@]2(O)C(=O)CO
active: [7] 0.844 µM
inactive: [1] | [3] | [11] | [12] | [4] | [6]

CC=Cc1ccc(O)c(OC)c1
inactive: [1] | [3] | [12] | [7] | [5]
active: [11] 6.14 µM | [6] 53.8 µM

CC(=O)Oc1ccccc1C(=O)O
inactive: [2] | [3]

CNCc1cc(F)ccc1Oc1ccc(Cl)c(Cl)c1
active: [6] 15.7 µM
inactive: [1] | [3] | [5]

Cc1ccc(C(C)C)c(O)c1
inactive: [2] | [3] | [4] | [5]

c1cc(-c2ccncc2)ccn1
inactive: [1] | [3] | [4] | [7] | [5]

CNC(=O)[C@H]1O[C@@H](n2cnc3c(NCc4cc(Cl)ccc4OCc4cc(C)no4)ncnc32)[C@H](O)[C@@H]1N
inactive: [2] | [3] | [11] | [4]

CCCCCCCCCCO
inactive: [2] | [3] | [4] | [6]

Nc1nc(N)c2nc(CNc3ccc(C(=O)N[C@@H](CCC(=O)O)C(=O)O)cc3)cnc2n1
active: [11] 11.7 µM | [12] 0.189 µM
inactive: [2] | [3] | [4]

CCCCCCOCCO
inactive: [1] | [2] | [5]

CC(=O)OC/C=C(\C)CCC=C(C)C
active: [12] 24.6 µM | [6] 52.8 µM
inactive: [1] | [3] | [14] | [15] | [11] | [4] | [16] | [5]

OC[C@@H](O)[C@@H](O)[C@H](O)[C@H](O)CO
active: [18] 80.6 µM
inactive: [1] | [3] | [4] | [8] | [9] | [10] | [17] | [19]

CC(=O)C(C)=CC1C(C)=CCCC1(C)C (stereo not given)
inactive: [2] | [3] | [6]

C1CCC(SSC2CCCCC2)CC1
inactive: [2] | [3] | [14] | [15] | [16] | [6] | [5]

CCCCN(CCCC)CCCC
inactive: [2] | [3] | [14] | [15] | [4] | [16] | [5]

NCCO
inactive: [2] | [3] | [4] | [5]
